PubChem BioAssay (NCI)
Compounds without any hit were thinned out: in the full panel of roughly 79,000, 15% have a hit. The source made the active and inactive calls. Cut-off read from the data, not from the text of the source: active = growth inhibition above about 70%; inactive = the rest.

experiment: NCI Yeast Anticancer Drug Screen. Data for the mlh1 rad18 strain (AID 175); conditions: S. cerevisiae mlh1 rad18 strain growth inhibition; at 50.0 µM; hits give high values
Outline: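 In this whole-cell yeast screen, a strain with altered DNA damage repair is challenged with compound, and its growth is measured against matched vehicle-treated controls.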

With CC/C=C/CC(=O)NCc1ccc(O)c(OC)c1 as the molecule, how does the growth inhibition read?
The growth inhibition was -16.7% (inactive).

With c1ccc2cc(N3CCOCC3)ccc2c1 as the molecule, how does the growth inhibition read?
Its growth inhibition is 2.3% (inactive).

For CCOC(=O)C(c1ccccc1)N(CCCN(CC)CC)c1ccccc1 (stereo not given), which growth inhibition is on record?
The growth inhibition was 0.45% (inactive).

For CC(C(O)C(F)(F)F)[N+](C)(C)C (stereo not given), which growth inhibition is on record?
The growth inhibition was 28% (inactive).

With Cc1ccc(NC(=O)CCCC(=O)C(C#N)c2ccccc2Cl)cc1C (stereo not given) as the molecule, how does the growth inhibition read?
Its growth inhibition is -5.1% (inactive).

Which growth inhibition does the source give for COc1ccc(/C(Cl)=C(\C=N/O)c2ccc(OC)c(OC)c2)cc1OC here?
Its growth inhibition is -7.45% (inactive).

With N/C(=N\OC(=O)Nc1ccc(CSc2ccc(Cl)cc2)o1)c1ccccn1 as the molecule, how does the growth inhibition read?
Its growth inhibition is -31.6% (inactive).

With CCOC(=O)C(C)N1CCCCCC1 (stereo not given) as the molecule, how does the growth inhibition read?
The growth inhibition was -10.8% (inactive).

With CC1(C)C=C(C(Br)c2ccc(Cl)cc2)C(=O)c2ccccc21 (stereo not given) as the molecule, how does the growth inhibition read?
The growth inhibition was 98.2% (active).

Which growth inhibition does the source give for Nc1cccc(OCC(O)CN2CCN(c3ccccc3)CC2)c1 (stereo not given) here?
The growth inhibition was 14.7% (inactive).

Which growth inhibition does the source give for CC(=O)C1CCC(C)(O)CC1=O (stereo not given) here?
The growth inhibition was -3.65% (inactive).

For COC(SC)(SC)c1cc(-c2c(Cl)cccc2Cl)no1, which growth inhibition is on record?
The growth inhibition was -4.15% (inactive).

For CSc1nc(NC2OCC(OC(C)=O)C(OC(C)=O)C2OC(C)=O)c(N=C(C)C(C)=O)c(=O)[nH]1 (stereo not given), which growth inhibition is on record?
Its growth inhibition is 12.8% (inactive).

For Cc1ccc(N=C(NN(C)C)C(c2ccccc2)c2ccccc2)cc1, which growth inhibition is on record?
The growth inhibition was -14.2% (inactive).

Which growth inhibition does the source give for CCN(CC)Cc1cc(Nc2c3ccc([N+](=O)[O-])cc3nc3ccc(OC)cc23)ccc1O here?
The growth inhibition was 65.3% (inactive).

For O=C1C=CC(CCCCCn2ccc(=O)[nH]c2=O)C(=O)N1 (stereo not given), which growth inhibition is on record?
The growth inhibition was -0.25% (inactive).

Which growth inhibition does the source give for CC(C)(C)NC(=O)NC(C)(C)C here?
Its growth inhibition is 4.45% (inactive).

For CCN(C(=O)c1ccc([N+](=O)[O-])cc1)C(c1ccccc1)P(=O)(c1ccccc1)c1ccccc1 (stereo not given), which growth inhibition is on record?
The growth inhibition was 1.45% (inactive).

For COC1(C2COc3cc(OCc4ccccc4)ccc3C2=O)C=C2OCOC2=CC1=O (stereo not given), which growth inhibition is on record?
Its growth inhibition is -4.75% (inactive).

For Cc1nc2c(=O)[nH]c3ccccc3c2o1, which growth inhibition is on record?
The growth inhibition was -32.4% (inactive).

With CCOC(=O)C[P+](c1ccc(OC)cc1)(c1ccc(OC)cc1)c1ccc(OC)cc1 as the molecule, how does the growth inhibition read?
The growth inhibition was 91.5% (active).

Which growth inhibition does the source give for COC(=O)C1(CC(=O)c2cccs2)NC(=S)NC(=O)C1C#N (stereo not given) here?
Its growth inhibition is 2.55% (inactive).

Which growth inhibition does the source give for COc1ccc(/C(N)=N/OCc2ccc(C#N)cc2)cc1 here?
Its growth inhibition is -25.8% (inactive).

Which growth inhibition does the source give for C1OC[C@@H]([C@H]2COCO2)O1 here?
The growth inhibition was -11.7% (inactive).

For Nc1cccc(C(O)c2ccccc2)c1 (stereo not given), which growth inhibition is on record?
Its growth inhibition is 13.1% (inactive).

With Cc1ccc(Cl)c(NC(=O)COc2ccc(Cl)cc2)c1 as the molecule, how does the growth inhibition read?
The growth inhibition was 26.4% (inactive).

With COCc1ccc(C(C)(C)CC(C)(C)C)cc1 as the molecule, how does the growth inhibition read?
Its growth inhibition is -1.3% (inactive).

For O=C1CCCc2cc3c(cc21)CC1(C3)Cc2cc3c(cc2C1)C(=O)CCC3, which growth inhibition is on record?
Its growth inhibition is -9% (inactive).

Which growth inhibition does the source give for CN1CC2=C(NC(=S)NC2c2ccccc2Cl)/C(=C/c2ccccc2Cl)C1 (stereo not given) here?
The growth inhibition was -5.15% (inactive).

With N#CNC1=NC(N)C(c2nc3ccccc3[nH]2)=C(CCCC(=O)Nc2cccc([N+](=O)[O-])c2)N1 (stereo not given) as the molecule, how does the growth inhibition read?
The growth inhibition was 5.65% (inactive).

For NS(=O)(=O)c1cc(Br)ccc1Br, which growth inhibition is on record?
Its growth inhibition is -7.65% (inactive).

For Cc1nc(N)[nH]c(=O)c1-n1nnc2ccccc2c1=O, which growth inhibition is on record?
Its growth inhibition is -4.1% (inactive).

With CSc1nc(NC2OCC(O)C(O)C2O)cc(=O)n1C (stereo not given) as the molecule, how does the growth inhibition read?
The growth inhibition was -2.95% (inactive).

For C/C(N=NC(=S)N1CCCCC1)=C1\C=CC=CN1O, which growth inhibition is on record?
Its growth inhibition is 22.1% (inactive).

For [N-]=[N+]=NC12CC3C4CC5CC3C(C1)C(C5)C4C2, which growth inhibition is on record?
Its growth inhibition is -8.45% (inactive).

For O=C1OC2C(Cl)CC(Cl)CC2C=C1c1cccc([N+](=O)[O-])c1 (stereo not given), which growth inhibition is on record?
Its growth inhibition is -0.4% (inactive).

For O=C1c2ccccc2N2OC3(N4CCOCC4)CCCC3C12c1ccccc1 (stereo not given), which growth inhibition is on record?
Its growth inhibition is 48.5% (inactive).

With CC(C)[C@@]12O[C@@H]1CC13OC1[C@@H](O)CC[C@@]32O (stereo not given in full) as the molecule, how does the growth inhibition read?
Its growth inhibition is -20.8% (inactive).

Which growth inhibition does the source give for O=C(NNC1=NCCCCN1)Nc1ccc(Cl)cc1 here?
The growth inhibition was 5.95% (inactive).

With CCN(CC)c1ccc(NC(C)=O)c(C)c1 as the molecule, how does the growth inhibition read?
Its growth inhibition is 3.3% (inactive).
